This is an account of results in PubChem BioAssay.

The inhibition is the change of the read-out against control, counted positive when it falls.

Active and inactive are the calls of the source.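 Rule for the calls, unless noted: active = inhibition at or above 50% at 10 µM; inactive = inhibition below 50%.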

A short description of test [1]: inhibitors of TNFa-induced NFkB p65 translocation, primary screen, imaging, HUVEC, MLSMR starter and 10KST1 sets (AID 438;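 active = inhibition above 20% together with a positive visual image hit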;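 note: compound added about 3h40 before a 20 min TNFalpha stimulation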;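 for inhibition: signal is the nuclear over cytoplasmic p65 intensity ratio per well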). As to conditions: HUVEC TNFa-induced p65 nuclear translocation; cell count: measured here: nuclei count (cytotoxicity indicator), at 2.08 µM; inhibition: at 2 µM, stronger effect = higher value, 0% TNFa-plus-vehicle, 100% no-TNFa wells.
Test [2] can be described thus: inhibitors of mutant huntingtin aggregation, primary screen, imaging, exon1htt(103Q)mCFP cells, high-content imaging (AID 483;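 active = visual image review flags a hit and inhibition of aggregation exceeds 20%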;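 note: compound exposure lasted 3 days before fixation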;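 for nuclei count: percent of the per-plate median nuclei count of sample wells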). The conditions noted are these: exon1htt(103Q)mCFP cell line, aggregate imaging, at 2 µM; inhibition of aggregation: stronger effect = higher value; nuclei count: measured here: cell count, toxicity.
Test [3] in a line: inhibitors of E-selectin induction by TNFa, primary screen, imaging, HUVEC, immunofluorescence, MLSMR starter and 10KST1 sets (AID 487;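 active = visually confirmed hit in the image check and inhibition above 20%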;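 for inhibition: signal is fraction of cell area covered by stained E-selectin grains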;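 for nuclei count: 100% = median nuclei count of all wells on the same plate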). The conditions noted are these: HUVEC TNFalpha-induced E-selectin immunofluorescence imaging, at 2 µM; inhibition: stronger effect = higher value; nuclei count: measured here: cell number, toxicity.
Test [4] concerns the target Voltage-gated potassium channel subunit beta-2 (Rattus norvegicus) (UniProt P62483). Put plainly: KvBeta enzyme negative modulators, primary screen, biochemical, NADPH fluorescence (AID 622;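 active = fluorescence slope higher than the sample average by over 3 SD, cut at about -0.22 in these data, passing the limit was not always enough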;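 note: slope of raw intensity against log time taken from 70 to 1610 s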). The conditions noted are these: recombinant KvBeta, 4-cyanobenzaldehyde reduction, at 10 µM, stronger effect = higher value.
The target is the same in test [5]. Put plainly: KvBeta positive modulators, primary screen, biochemical, NADPH fluorescence (AID 623;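 active = NADPH fluorescence slope more negative than the mean of all samples by about 3 SD, 99.7% confidence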;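 note: fluorescence intensity change per second fitted from 20 to 320 s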). The conditions noted are these: Recombinant KvBeta, NADPH fluorescence decrease slope, 10 min; at 10 µM; stronger effect = lower value.
In test [6] the target is Alpha-2C adrenergic receptor (Homo sapiens) (UniProt P18825). In words: modulators of alpha2C/GIRK thallium flux, primary screen, cell-based, HEK293 alpha2C/GIRK1/2 (AID 624;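 active = fluorescence slope after compound addition differing from the mean of all screened samples at 99.7% confidence, in either direction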;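 note: slope of fluorescence ratio to pre-addition baseline per second over 15 to 24 s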). As to conditions: thallium flux BTC fluorescence, at 10 µM, actives lie on both sides.
The nature of test [7]: inhibitors of Sendai virus-induced IRF3 signaling, primary screen, TLR/RLR signaling modifier project, cell-based, Sendai virus stimulus, luciferase, 10K MLSCN set (AID 602276).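 Note: firefly luciferase from ISG56 promoter only with Renilla not read in this screen; 0% = Sendai virus plus DMSO and 100% = medium plus DMSO without virus.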 The conditions noted are these: HEK293 RL24 IRF3 luciferase reporter, at 10 µM, stronger effect = higher value. In general terms: Reporter assays use an easily measured gene product as a stand-in for the process of interest.

The nature of test [8]: inhibitors of poly I:C-induced TLR3 signaling, primary screen, cell-based, poly I:C stimulus, luciferase, 10K MLSCN set (AID 602277;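 active = inhibition of the reporter signal at or above 50%; inactive = inhibition below 50%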). The conditions noted are these: HEK293-TLR3 RL24 IRF3 luciferase reporter, at 10 µM, stronger effect = higher value.

Chain of Alpha-2C adrenergic receptor (Homo sapiens) (P18825 whole entry, looked up): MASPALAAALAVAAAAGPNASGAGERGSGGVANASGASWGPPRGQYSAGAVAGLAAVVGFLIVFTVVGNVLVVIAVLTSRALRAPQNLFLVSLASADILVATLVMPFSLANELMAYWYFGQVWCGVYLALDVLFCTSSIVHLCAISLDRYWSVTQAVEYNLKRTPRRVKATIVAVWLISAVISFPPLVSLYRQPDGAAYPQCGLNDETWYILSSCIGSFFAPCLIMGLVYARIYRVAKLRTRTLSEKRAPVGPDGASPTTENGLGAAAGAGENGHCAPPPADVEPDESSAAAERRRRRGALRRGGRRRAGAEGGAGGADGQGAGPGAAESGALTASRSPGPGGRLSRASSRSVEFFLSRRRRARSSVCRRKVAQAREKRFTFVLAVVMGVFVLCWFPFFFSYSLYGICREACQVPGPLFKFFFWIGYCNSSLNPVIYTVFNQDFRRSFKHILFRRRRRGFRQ
Chain of Voltage-gated potassium channel subunit beta-2 (Rattus norvegicus) (P62483 whole entry, looked up): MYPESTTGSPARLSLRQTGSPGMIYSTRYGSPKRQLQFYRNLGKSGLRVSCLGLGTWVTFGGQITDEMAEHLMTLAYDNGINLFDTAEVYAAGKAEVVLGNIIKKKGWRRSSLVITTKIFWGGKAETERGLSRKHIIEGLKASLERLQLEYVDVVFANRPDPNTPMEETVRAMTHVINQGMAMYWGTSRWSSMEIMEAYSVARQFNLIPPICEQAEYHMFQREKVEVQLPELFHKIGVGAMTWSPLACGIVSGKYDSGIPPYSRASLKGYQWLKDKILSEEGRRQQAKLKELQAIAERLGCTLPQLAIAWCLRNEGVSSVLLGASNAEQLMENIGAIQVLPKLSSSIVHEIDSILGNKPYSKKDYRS

On to `Cn1c(=O)[nH]c(=O)c2c1nc(NCCCn1ccnc1)n2Cc1cccc(Br)c1`, for which the cell count in test [1] came to 663. Also, the inhibition is -12.9% (inactive) in test [1], -53.6% (inactive) in test [3], 16.8% (inactive) in test [7] and 26.1% (inactive) in test [8]. Also, the inhibition of aggregation in test [2] was 8.6% (inactive). Besides, the nuclei count in test [2] was 68.9%; in test [3], 112%. For the same compound, the fluorescence slope in test [4] was -0.403 (inactive). Further, in test [5], the NADPH fluorescence slope is -2.8e-05 (inactive). Besides, the slope in test [6] is 0.006 (inactive).

With `O=S1(=O)CCC(NS(=O)(=O)/C=C/c2ccccc2)C1` (centres undefined), the cell count in test [1] was 566. The inhibition in test [1] is -1.6% (inactive); in test [3], -1.4% (inactive); in test [7], 4.67% (inactive); in test [8] it was 14.6% (inactive). In addition, the inhibition of aggregation in test [2] is 2% (inactive). Moreover, the nuclei count in test [2] came to 119%; in test [3], 96.4%. Further, the fluorescence slope in test [4] was -0.386 (inactive). Moreover, the NADPH fluorescence slope in test [5] was -0.000106 (inactive). For the same compound, the slope in test [6] is 0.00742 (inactive).

Regarding `COc1cc(C2c3c(oc4ccccc4c3=O)C(=O)N2c2ccc(C)cn2)ccc1O` (centres undefined), the cell count in test [1] came out at 464. Besides, the inhibition in test [1] was 2.1% (inactive); in test [3], -49% (inactive); in test [7], -5.41% (inactive); in test [8] it was 7.4% (inactive). In test [2], the inhibition of aggregation is 8.8% (inactive). The nuclei count amounted to 107% in test [2] and 122% in test [3]. In test [4], the fluorescence slope is -0.598 (inactive). Also, the NADPH fluorescence slope in test [5] was -4.5e-05 (inactive). For the same compound, the slope in test [6] was 0.00645 (inactive).

For the compound `c1ccc2c(c1)nc(NCCN1CCOCC1)c1nncn12`, the cell count in test [1] turned out to be 508. The inhibition in test [1] was 3.2% (inactive); in test [3], -51.1% (inactive); in test [7], 12.4% (inactive); in test [8], 37.9% (inactive). Besides, the inhibition of aggregation in test [2] is 25.2% (inactive). Besides, the results for the nuclei count in test [2] and in test [3] were 85.4% and 99.2%, respectively. Besides, in test [4], the fluorescence slope was -0.587 (inactive). Moreover, in test [5], the NADPH fluorescence slope was -4e-05 (inactive). Further, the slope in test [6] was 0.00643 (inactive).

For the compound `Cc1ccccc1Cn1ccc(NC(=O)c2onc(C)c2Cl)n1`, in test [1], the cell count was found to be 654. The inhibition was -1.6% (inactive) in test [1], -52.1% (inactive) in test [3], -15.7% (inactive) in test [7] and -37% (inactive) in test [8]. Moreover, the inhibition of aggregation in test [2] is 28.9% (inactive). Besides, the nuclei count stood at 118% in test [2] and 106% in test [3]. Besides, the fluorescence slope in test [4] is -0.425 (inactive). The NADPH fluorescence slope in test [5] is -4.5e-05 (inactive). In addition, the slope in test [6] is 0.00472 (inactive).

As for `CCOC(=O)N1CCC(NC(=O)c2cc3c(=O)n(C)c4ccccc4c3n2C)CC1`, in test [1], the cell count turned out to be 701. Besides, the inhibition was -2.8% (inactive) in test [1], -50.1% (inactive) in test [3], 4.95% (inactive) in test [7] and 28.7% (inactive) in test [8]. The inhibition of aggregation in test [2] is 4.2% (inactive). Also, the nuclei count is 140% in test [2] and 112% in test [3]. Moreover, the fluorescence slope in test [4] was -0.416 (inactive). Further, in test [5], the NADPH fluorescence slope is -6.5e-05 (inactive). In addition, the slope in test [6] is 0.00503 (inactive).

`COc1cccc(N2CCN(Cc3cccnc3)CC2)c1`: the cell count in test [1] came out at 621. Besides, the inhibition was -1% (inactive) in test [1], 15.6% (inactive) in test [3], 6.56% (inactive) in test [7] and 11.4% (inactive) in test [8]. Besides, in test [2], the inhibition of aggregation was -21.4% (inactive). Also, the nuclei count was 96.6% in test [2] and 87.2% in test [3]. The fluorescence slope in test [4] is -0.364 (inactive). The NADPH fluorescence slope in test [5] is -6e-05 (inactive). For the same compound, the slope in test [6] was 0.00629 (inactive).

Take `COc1ccc(CCN2CC(O)=C(c3nc4ccccc4c(=O)[nH]3)C2=N)cc1OC`: in test [1], the cell count was 642. Besides, the inhibition in test [1] is -0.8% (inactive); in test [3] it was -35.6% (inactive); in test [7], 2.39% (inactive); in test [8], 7.15% (inactive). Also, the inhibition of aggregation in test [2] is -7.4% (inactive). Also, the results for the nuclei count in test [2] and in test [3] were 83.2% and 98.6%, respectively. Moreover, in test [4], the fluorescence slope is -0.489 (inactive). In addition, the NADPH fluorescence slope in test [5] is -1e-06 (inactive). Moreover, in test [6], the slope is 0.00682 (inactive).

As for `COc1ccc(C2CC(c3ccccc3)Nc3nc(NC(=O)c4cccs4)nn32)cc1` (centres undefined), in test [1], the cell count was found to be 413. Moreover, the inhibition was 1.4% (inactive) in test [1], -156% (inactive) in test [3], 18.4% (inactive) in test [7] and 25.3% (inactive) in test [8]. For the same compound, the inhibition of aggregation in test [2] was -6.8% (inactive). Further, the nuclei count in test [2] came to 102%; in test [3], 112%. In addition, the fluorescence slope in test [4] is -0.372 (inactive). Besides, the NADPH fluorescence slope in test [5] is -7.5e-05 (inactive). Besides, the slope in test [6] was 0.00554 (inactive).

For the compound `Fc1cccc(Nc2cc(-n3cccn3)ncn2)c1`, the cell count in test [1] was determined as 553. Moreover, the inhibition was -8.3% (inactive) in test [1], -65.9% (inactive) in test [3], -32.7% (inactive) in test [7] and -66.1% (inactive) in test [8]. The inhibition of aggregation in test [2] was -0.2% (inactive). Also, the nuclei count in test [2] was 89.5%; in test [3] it was 109%. Moreover, the fluorescence slope in test [4] was -0.509 (inactive). Also, the NADPH fluorescence slope in test [5] is -7.2e-05 (inactive). Besides, the slope in test [6] is 0.00508 (inactive).

For the compound `COc1c(C(=O)Nc2c(C)n(C)n(-c3ccccc3)c2=O)ccc2ccccc12`, the cell count in test [1] turned out to be 239. For the same compound, the inhibition in test [1] is -1.7% (inactive); in test [3] it was -68.7% (inactive); in test [7] it was 6.79% (inactive); in test [8] it was 11.2% (inactive). Besides, the inhibition of aggregation in test [2] is 16.4% (inactive). Also, the nuclei count in test [2] was 63.2%; in test [3] it was 117%. The fluorescence slope in test [4] was -0.512 (inactive). Also, the NADPH fluorescence slope in test [5] is -3.9e-05 (inactive). In addition, the slope in test [6] is 0.00486 (inactive).

`COc1cccc(-c2csc(N3CCN(CC(=O)Nc4ccc5c(c4)OCO5)CC3)n2)c1`: in test [1], the cell count was determined as 262. Also, the inhibition in test [1] was 3.1% (inactive); in test [3], -4.3% (inactive); in test [7], -45.8% (inactive); in test [8] it was -62.6% (inactive). Besides, the inhibition of aggregation in test [2] is -24.6% (inactive). For the same compound, the nuclei count in test [2] was determined as 88.4%; in test [3], 91.2%. Moreover, in test [4], the fluorescence slope was -0.622 (inactive). Also, the NADPH fluorescence slope in test [5] was -1.3e-05 (inactive). Also, the slope in test [6] was 0.00556 (inactive).

In the case of `Cc1nc(N)c(C#N)c(-c2cccnc2)c1C`, in test [1], the cell count was determined as 494. Also, the inhibition in test [1] is -14.5% (inactive); in test [3], -16.2% (inactive); in test [7], 4.72% (inactive); in test [8], -5.6% (inactive). Further, the inhibition of aggregation in test [2] is 30.9% (inactive). For the same compound, the nuclei count in test [2] turned out to be 85%; in test [3], 88.9%. In test [4], the fluorescence slope is -0.411 (inactive). The NADPH fluorescence slope in test [5] was 1.8e-05 (inactive). Moreover, in test [6], the slope is 0.00561 (inactive).

Regarding `CN(CC(=O)N1CCCc2c1c(=O)oc1ccc(O)cc21)Cc1ccccc1`, the cell count in test [1] was determined as 418. Further, the inhibition in test [1] was 5.7% (inactive); in test [3] it was -85.3% (inactive); in test [7] it was 11.5% (inactive); in test [8], 27.4% (inactive). For the same compound, the inhibition of aggregation in test [2] is -21% (inactive). Also, the nuclei count in test [2] was determined as 97.1%; in test [3], 117%. Moreover, the fluorescence slope in test [4] was -0.258 (inactive). The NADPH fluorescence slope in test [5] was -4.5e-05 (inactive). The slope in test [6] is 0.00473 (inactive).
